Measurements published in PubChem BioAssay (NCI).
This is part of a sample that, as a whole, favours compounds with a hit. Of some 83,000 tested, about 20% had one in any assay.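 For each line, cells grew in 96-well plates with the test compound present at a single concentration for 48 hours.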 The source made the active and inactive calls. The calls were made as follows: active = growth percent below 10; inactive = the rest.

Tests used:
Test in all cases: NCI-60 one-dose screen, 48 h (100 = growth as untreated, 0 = no growth, -100 = all killed)
Conditions in all cases: 10 µM unless noted
SK-MEL-2 melanoma = system: SK-MEL-2 melanoma
EKVX NSCLC = system: EKVX NSCLC
SN12C renal = system: SN12C renal
UO-31 renal = system: UO-31 renal
TK-10 renal = system: TK-10 renal
ACHN renal = system: ACHN renal
CAKI-1 renal = system: CAKI-1 renal
A498 renal = system: A498 renal
CCRF-CEM leukemia = system: CCRF-CEM leukemia
MOLT-4 leukemia = system: MOLT-4 leukemia

Measured: growth

Cc1c(-c2ccc(-c3ccccc3F)cc2)nc2ccc(F)cc2c1C(=O)O
inactive: SK-MEL-2 melanoma 101% | EKVX NSCLC 55% | SN12C renal 47.6% | UO-31 renal 35.8% | TK-10 renal 56% | ACHN renal 36.5% | CAKI-1 renal 25.9% | A498 renal 80.9% | CCRF-CEM leukemia 27.9%
active: MOLT-4 leukemia 2.49%

CCCCCCCCCCCCCCCCS(=O)(=O)Nc1cc(C(=O)NN)cc(C(=O)NN)c1
inactive: SK-MEL-2 melanoma 114% | EKVX NSCLC 47.1% | SN12C renal 72.9% | UO-31 renal 65% | TK-10 renal 68.6% | ACHN renal 77.1% | CAKI-1 renal 49% | A498 renal 90.4% | CCRF-CEM leukemia 34.3% | MOLT-4 leukemia 21.5%

CCN(CC)CCCNc1cccc2c(C)cc(OC)nc12
inactive: SK-MEL-2 melanoma 97.4% | EKVX NSCLC 114% | SN12C renal 88.4% | UO-31 renal 56.9% | TK-10 renal 96.3% | ACHN renal 91.6% | CAKI-1 renal 96.8% | A498 renal 70.3% | CCRF-CEM leukemia 102% | MOLT-4 leukemia 78.7%

C=CCn1c(C)nc2cc(Nc3nc(Nc4ccc5nc(C)n(CC=C)c5c4)nc4ccccc34)ccc21
inactive: SK-MEL-2 melanoma 121% | EKVX NSCLC 97.1% | SN12C renal 96.5% | UO-31 renal 89.3% | TK-10 renal 130% | ACHN renal 104% | CAKI-1 renal 101% | A498 renal 125% | CCRF-CEM leukemia 94.8% | MOLT-4 leukemia 101%

C/C(=N\NC(=S)Nc1ccccc1)c1ccccn1
inactive: SK-MEL-2 melanoma 73.5% | EKVX NSCLC 12.9% | SN12C renal 39.2% | TK-10 renal 50.9% | ACHN renal 17.7% | A498 renal 29.1% | CCRF-CEM leukemia 16.7%
active: UO-31 renal -1.12% | CAKI-1 renal 6.16% | MOLT-4 leukemia 8.83%

CC(C)c1[nH]ncc1-c1nc2ccc3[nH]ncc3c2c2c1CCCC2
active: A498 renal -12.7% | MOLT-4 leukemia 9.07%
inactive: SK-MEL-2 melanoma 68.6% | EKVX NSCLC 13.5% | SN12C renal 35.2% | UO-31 renal 12.3% | TK-10 renal 22.7% | ACHN renal 16.8% | CAKI-1 renal 17.6% | CCRF-CEM leukemia 28.8%

COc1cc(NC(C)CCCN)c2ncccc2c1Oc1ccc(Cl)cc1 (stereo not given)
inactive: SK-MEL-2 melanoma 102% | EKVX NSCLC 77.1% | SN12C renal 77.3% | UO-31 renal 41.5% | TK-10 renal 101% | ACHN renal 82.6% | CAKI-1 renal 68.7% | A498 renal 71.1% | CCRF-CEM leukemia 77% | MOLT-4 leukemia 52.9%

O=C1c2ccccc2C2N1CCC1CCc3ccccc3N12 (stereo not given)
inactive: SK-MEL-2 melanoma 99.7% | EKVX NSCLC 104% | SN12C renal 94.8% | UO-31 renal 55.1% | TK-10 renal 108% | ACHN renal 99.3% | CAKI-1 renal 88.4% | A498 renal 75.5% | CCRF-CEM leukemia 105% | MOLT-4 leukemia 101%

CN1CCN(Cc2ccc(NC(=O)c3cnc(F)c(C#Cc4cnc(N)c5ncccc45)c3)cc2C(F)(F)F)CC1
active: SK-MEL-2 melanoma -30.1% | UO-31 renal 7.5% | A498 renal -25.8% | MOLT-4 leukemia 8.73%
inactive: EKVX NSCLC 23.7% | SN12C renal 11.7% | TK-10 renal 28.7% | ACHN renal 10.1% | CAKI-1 renal 13.1% | CCRF-CEM leukemia 18.2%

CC(CN1CCN(C)CC1)CN1c2ccccc2Sc2ccc(C(F)(F)F)cc21 (stereo not given)
inactive: SK-MEL-2 melanoma 70% | EKVX NSCLC 70.4% | SN12C renal 47.2% | UO-31 renal 39.2% | TK-10 renal 21% | ACHN renal 38.1% | CAKI-1 renal 37.3% | A498 renal 60.3% | CCRF-CEM leukemia 25.2% | MOLT-4 leukemia 15.9%

CNCc1ccccc1CN(CC(=O)Nc1ccc2c(c1)CC1(C2)C(=O)Nc2ncccc21)C(=O)C(C)(C)C (stereo not given)
inactive: SK-MEL-2 melanoma 104% | EKVX NSCLC 100% | SN12C renal 103% | UO-31 renal 88.1% | TK-10 renal 103% | ACHN renal 107% | CAKI-1 renal 91.6% | A498 renal 122% | CCRF-CEM leukemia 116% | MOLT-4 leukemia 103%

Cc1[nH]nc2ccc3nc(-c4ccc5[nH]ncc5c4)c4c(c3c12)CCCC4
active: SK-MEL-2 melanoma -15.5% | ACHN renal 6.93% | A498 renal -10.8% | MOLT-4 leukemia 3.85%
inactive: EKVX NSCLC 20.2% | SN12C renal 23.2% | UO-31 renal 12.8% | TK-10 renal 10.3% | CAKI-1 renal 12.5% | CCRF-CEM leukemia 16.8%

O=C(CSc1ccc(Cl)cc1)Nc1ccc(-c2nc3ccccc3s2)c(Cl)c1
inactive: SK-MEL-2 melanoma 92.9% | EKVX NSCLC 59.6% | SN12C renal 46.5% | UO-31 renal 38.2% | TK-10 renal 85.4% | ACHN renal 54.1% | CAKI-1 renal 53.5% | A498 renal 32.1% | CCRF-CEM leukemia 41.6% | MOLT-4 leukemia 68.3%

CC[C@H](Nc1nc(C)nc(N)c1C#N)c1nc2cccc(NCc3ccc(C(=O)NO)cc3)c2c(=O)n1-c1ccccc1
inactive: SK-MEL-2 melanoma 67.2% | EKVX NSCLC 12.7%
active: SN12C renal 7.89% | UO-31 renal -12.5% | TK-10 renal 2% | ACHN renal 2.03% | CAKI-1 renal -11.1% | A498 renal -27.1% | CCRF-CEM leukemia 6.17% | MOLT-4 leukemia 2.8%

CCOC(=O)C(Nc1ccccc1)C(=O)OCC
inactive: SK-MEL-2 melanoma 108% | EKVX NSCLC 108% | SN12C renal 99.3% | UO-31 renal 74.8% | TK-10 renal 107% | ACHN renal 99.3% | CAKI-1 renal 105% | A498 renal 126% | CCRF-CEM leukemia 111% | MOLT-4 leukemia 83%

CC1C2CCC(C2)C1COCCOCCO (stereo not given)
inactive: SK-MEL-2 melanoma 112% | EKVX NSCLC 112% | SN12C renal 109% | UO-31 renal 98.7% | TK-10 renal 109% | ACHN renal 106% | CAKI-1 renal 105% | A498 renal 83.7% | CCRF-CEM leukemia 112% | MOLT-4 leukemia 97.6%

O=C(OCc1ccc2c(Cl)cc(Cl)c(O)c2n1)c1cc2ccccc2[nH]1
active: SK-MEL-2 melanoma -54.6% | EKVX NSCLC -71.9% | SN12C renal -60.6% | UO-31 renal -100% | TK-10 renal -94.1% | ACHN renal -96.7% | CAKI-1 renal -98% | A498 renal -78.4% | CCRF-CEM leukemia 0% | MOLT-4 leukemia -8.99%

COc1cc2nccc(Oc3ccc(NC(=O)C4(C(=O)Nc5c(F)cc(F)cc5F)CC4)cc3)c2cc1Oc1ccc(N)cn1
active: A498 renal -6.52%
inactive: SK-MEL-2 melanoma 81.5% | EKVX NSCLC 45.2% | SN12C renal 30.6% | UO-31 renal 45.3% | TK-10 renal 84.5% | ACHN renal 50.9% | CAKI-1 renal 65.6% | CCRF-CEM leukemia 70.9% | MOLT-4 leukemia 38.5%

Cc1c(O)c(=O)n(-c2ccccc2)n1C
inactive: SK-MEL-2 melanoma 112% | EKVX NSCLC 120% | SN12C renal 98.2% | UO-31 renal 79.6% | TK-10 renal 112% | ACHN renal 96.5% | CAKI-1 renal 107% | A498 renal 120% | CCRF-CEM leukemia 118% | MOLT-4 leukemia 84.2%

O=C(Cn1nncc1CN1C(=O)CSC1=O)Nc1ccc(F)cc1
inactive: SK-MEL-2 melanoma 101% | EKVX NSCLC 92.6% | SN12C renal 98.3% | UO-31 renal 87.6% | TK-10 renal 97.9% | ACHN renal 97.9% | CAKI-1 renal 96.4% | A498 renal 76.4% | CCRF-CEM leukemia 97.4% | MOLT-4 leukemia 105%

CCc1ccc(Nc2ncnc3c2cnn3-c2cccc(Br)c2)cc1
inactive: SK-MEL-2 melanoma 108% | EKVX NSCLC 102% | SN12C renal 101% | UO-31 renal 85.6% | TK-10 renal 107% | ACHN renal 108% | CAKI-1 renal 89.3% | A498 renal 70.7% | CCRF-CEM leukemia 131% | MOLT-4 leukemia 101%

COc1ccc(C(=O)C(CN(C)C)c2ccccc2)cc1 (stereo not given)
inactive: SK-MEL-2 melanoma 14.6% | EKVX NSCLC 28.1% | SN12C renal 31.4% | TK-10 renal 29.5% | A498 renal 60.2% | CCRF-CEM leukemia 12.6% | MOLT-4 leukemia 21.7%
active: UO-31 renal -18.7% | ACHN renal -71.4% | CAKI-1 renal -46.7%

COc1ccc(Br)c2ccccc12
inactive: SK-MEL-2 melanoma 113% | EKVX NSCLC 94% | SN12C renal 112% | UO-31 renal 70.3% | TK-10 renal 118% | ACHN renal 102% | CAKI-1 renal 95.3% | A498 renal 135% | CCRF-CEM leukemia 103% | MOLT-4 leukemia 91.6%

COc1ccc(NC(=O)/C=C/c2ccc(NC(=O)N3CCCC3)cc2)cn1
inactive: SK-MEL-2 melanoma 104% | EKVX NSCLC 92.8% | SN12C renal 98.7% | UO-31 renal 100% | TK-10 renal 104% | ACHN renal 114% | CAKI-1 renal 100% | A498 renal 99.4% | CCRF-CEM leukemia 97% | MOLT-4 leukemia 101%

COc1cccc2nc(Nc3cccc(NC(=O)c4ccc(N5CCN(C)CC5)c(C(F)(F)F)c4)c3)ccc12
active: MOLT-4 leukemia -16.6%
inactive: SK-MEL-2 melanoma 77.4% | EKVX NSCLC 66.7% | SN12C renal 45.7% | UO-31 renal 22.1% | TK-10 renal 51.1% | ACHN renal 26.8% | CAKI-1 renal 24.8% | A498 renal 64.4% | CCRF-CEM leukemia 12.5%

CCc1oc2ccccc2c1C(=O)c1cc(I)c(O)c(I)c1
active: SK-MEL-2 melanoma 1.14%
inactive: EKVX NSCLC 84.5% | SN12C renal 46.4% | UO-31 renal 80% | TK-10 renal 87.7% | ACHN renal 72.9% | CAKI-1 renal 45.9% | A498 renal 98.2% | CCRF-CEM leukemia 66.2% | MOLT-4 leukemia 32.5%

O=c1[nH]c2ccccc2n2cc3cccnc3c12
inactive: SK-MEL-2 melanoma 105% | EKVX NSCLC 86.4% | SN12C renal 51.2% | UO-31 renal 67.8% | TK-10 renal 83.7% | ACHN renal 49.1% | CAKI-1 renal 68.1% | A498 renal 51.2% | CCRF-CEM leukemia 74.5% | MOLT-4 leukemia 48.4%

COc1ccc(/C(=C\c2ccc3c(c2)OCO3)C(=O)Nc2nc3ccccc3s2)cc1
inactive: SK-MEL-2 melanoma 95.2% | EKVX NSCLC 102% | SN12C renal 98.3% | UO-31 renal 91.9% | TK-10 renal 104% | ACHN renal 96.6% | CAKI-1 renal 91.4% | A498 renal 99.9% | CCRF-CEM leukemia 95.4% | MOLT-4 leukemia 70.9%
